# Some of the results follow. No count for the full screen is at hand.
# Molecular target: furin, P09958
# Assay: furin cleavage Z-score vs untreated control; higher = more cleavage, active = 3.5 or more, inactive = 1 or less, 8 variable residues between constant flanks
# How it was run: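 The cleavage Z-score was derived for purified furin acting on 8-mer peptides held on magnetic beads and fused to a cDNA oligonucleotide. Digests lasted 7.5, 15 or 30 min at 1:10 enzyme:substrate in 50 mM HEPES pH 7.5 with CaCl2 and NaCl. Sequencing counts of released DNA, log-transformed against furin-free reactions, were lowess-adjusted and scaled by median absolute deviation.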
# Sequence of furin, P09958 (P09958 whole entry): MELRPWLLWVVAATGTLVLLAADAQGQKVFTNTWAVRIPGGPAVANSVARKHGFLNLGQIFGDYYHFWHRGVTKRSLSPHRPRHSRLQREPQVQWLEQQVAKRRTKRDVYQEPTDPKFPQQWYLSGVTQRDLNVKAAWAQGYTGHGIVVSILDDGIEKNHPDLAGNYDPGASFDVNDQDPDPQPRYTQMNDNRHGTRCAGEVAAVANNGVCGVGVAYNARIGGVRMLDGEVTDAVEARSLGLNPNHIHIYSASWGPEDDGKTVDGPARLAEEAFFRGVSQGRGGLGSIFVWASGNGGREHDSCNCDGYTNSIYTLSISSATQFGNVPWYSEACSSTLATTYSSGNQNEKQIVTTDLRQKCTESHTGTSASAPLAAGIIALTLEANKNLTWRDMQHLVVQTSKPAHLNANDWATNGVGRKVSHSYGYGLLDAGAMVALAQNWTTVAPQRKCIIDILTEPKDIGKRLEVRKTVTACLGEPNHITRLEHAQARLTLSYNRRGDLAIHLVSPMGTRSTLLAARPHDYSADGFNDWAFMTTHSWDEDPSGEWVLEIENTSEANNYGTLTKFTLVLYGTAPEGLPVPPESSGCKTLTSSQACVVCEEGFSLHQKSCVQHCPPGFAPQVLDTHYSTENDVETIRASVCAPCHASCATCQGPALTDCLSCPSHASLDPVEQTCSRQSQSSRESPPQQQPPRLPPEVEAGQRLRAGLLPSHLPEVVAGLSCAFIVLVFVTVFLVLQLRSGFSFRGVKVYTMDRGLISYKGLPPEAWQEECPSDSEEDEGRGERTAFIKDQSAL
Sequence,furin cleavage Z-score (7.5 min),furin cleavage Z-score (15 min),furin cleavage Z-score (30 min)
CAMNTPGLPVAGNASASA [HC932],0.685 (inactive),0.0364 (inactive),-1.85 (inactive)
CAEVVTSTWGAGNASASA [HC2256],0.945 (inactive),1.37,-1.03 (inactive)
CAMQECSQHLAGNASASA [HC1702],0.311 (inactive),0.512 (inactive),-0.705 (inactive)
CAEEQKLPINAGNASASA [HC1379],0.861 (inactive),-1.11 (inactive),-0.462 (inactive)
CASVPCHRPSAGNASASA [HC2317],0.746 (inactive),0.823 (inactive),0.912 (inactive)
CASRKRAPRSAGNASASA [FS-963],10.6 (active),8.82 (active),9.02 (active)
CAREFRAHRSAGNASASA [FS-487],1.52,0.689 (inactive),1.39
CAIPVRAPRSAGNASASA [FS-442],5.71 (active),3.56 (active),4.32 (active)
CAEFERAPRSAGNASASA [FS-524],0.193 (inactive),0.266 (inactive),0.907 (inactive)
CANATRAPRSAGNASASA [FS-63],8.66 (active),8.42 (active),6.36 (active)
CATTPCSGLWAGNASASA [HC1905],0.96 (inactive),1.01,-0.0137 (inactive)
CATSTWVLVGAGNASASA [HC989],-2.25 (inactive),-0.362 (inactive),-1.37 (inactive)
CAYSSMPPLEAGNASASA [HC1353],0.446 (inactive),1.62,1.96
CAERVVCCSMAGNASASA [HC2133],-0.391 (inactive),0.896 (inactive),0.654 (inactive)
CALGARERRDAGNASASA [FS-1226],13.9 (active),15.5 (active),11.8 (active)
CAERAPERRDAGNASASA [FS-24],-2.22 (inactive),-0.00906 (inactive),-1.69 (inactive)
CARFPRFVNVAGNASASA [FS-2925],3.2,3.36,7.1 (active)
CAVGERFRRDAGNASASA [FS-386],11.7 (active),13 (active),8.87 (active)
CARRRRGFRQAGNASASA [FS-2788],2.04,3.6 (active),4.63 (active)
CARFPRGVSRAGNASASA [FS-3247],-0.934 (inactive),-0.454 (inactive),-0.752 (inactive)
CARQPRPAGVAGNASASA [FS-3041],-0.899 (inactive),-0.574 (inactive),-0.629 (inactive)
CAPVCQDHLEAGNASASA [HC935],-0.428 (inactive),-0.153 (inactive),-0.41 (inactive)

Sequence,furin cleavage Z-score (7.5 min),furin cleavage Z-score (15 min),furin cleavage Z-score (30 min)
CARDGKLPATAGNASASA [HC285],1.05,2.03,0.856 (inactive)
CATTPCLGSWAGNASASA [HC64],0.626 (inactive),0.544 (inactive),0.646 (inactive)
CAAGYGAGVAAGNASASA [HC1087],1.51,-1.39 (inactive),-0.133 (inactive)
CARRRRERDDAGNASASA [FS-1922],7.16 (active),10.1 (active),7.38 (active)
CARRRRSGADAGNASASA [FS-2081],1.69,0.662 (inactive),0.709 (inactive)
CARRRRGLECAGNASASA [FS-2789],6.18 (active),4.95 (active),7.29 (active)
CARRRRERRDAGNASASA [FS-1268],14.1 (active),12.4 (active),10.4 (active)
CASMPRERRDAGNASASA [FS-92],10.3 (active),12.9 (active),9.32 (active)
CALLCPAGHAAGNASASA [HC745],0.399 (inactive),0.942 (inactive),-0.0279 (inactive)
CAYIEQGMMLAGNASASA [HC1019],-1.18 (inactive),-0.261 (inactive),-0.872 (inactive)
CATTPCSTSWAGNASASA [HC1898],0.261 (inactive),0.66 (inactive),-0.516 (inactive)
CAVVVCSMSYAGNASASA [HC2030],0.0385 (inactive),-1.4 (inactive),0.392 (inactive)
CAMEECHQHLAGNASASA [HC29],0.383 (inactive),1.55,2.41
CAMTTDNLKCAGNASASA [HC1213],-0.575 (inactive),-0.0624 (inactive),0.0584 (inactive)
CARRRRERRTAGNASASA [FS-375],10.4 (active),11 (active),9 (active)
CARRRRFVPVAGNASASA [FS-2786],2.12,4.63 (active),5.2 (active)
CARRRRFPFVAGNASASA [FS-1784],0.483 (inactive),0.473 (inactive),1.3
CARRRRAVPVAGNASASA [FS-2596],0.0891 (inactive),0.235 (inactive),1.42
CACSHRERRDAGNASASA [FS-584],6.92 (active),7.04 (active),8.38 (active)
CADWLRQRRTAGNASASA [FS-1317],-0.575 (inactive),1.58,1.74
CASSDLYLVTAGNASASA [HC724],-0.584 (inactive),-0.169 (inactive),-0.884 (inactive)
CASVDRWRRTAGNASASA [FS-95],3.08,4.75 (active),4.05 (active)
